Hits are enriched below; roughly 19% of the tested compounds scored in any of these assays.
IL-1B inflam inh: qHTS for Inhibitors of Inflammasome Signaling: IL-1-beta AlphaLISA Primary Screen; THP-1 LPS/ATP IL-1B secretion, AlphaLISA, 16 h; active compounds read low; activity change, % at 57.5 µM; 360,000 tested, 4.7% active; AID 743279, 2014; in the data active means activity change below about -50%; inconclusive means mostly about -30% to -49%
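THP-1 cells pretreated 1 hr with compounds (up to 57.5 uM final), then stimulated with LPS (250 ng/mL final) plus ATP (1.25 mM final); secreted IL-1B measured by AlphaLISA after 16 hr, decreased signal indicating inhibition.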
HT1080-NT tox: qHTS for induction of synthetic lethality in tumor cells producing 2HG: qHTS for the HT-1080-NT fibrosarcoma cell line | Potency, µM (top dose mostly 46.1 µM), inactives show at the top dose activity, negative = less viability, actives largely listed as cytotoxic | AID 686970, 2013 | 360,000 tested, 1.6% active | HT-1080-NT fibrosarcoma viability, CellTiter-Glo ATP luminescence, 48 h;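 further: NT is the 2HG producing partner of a matched IDH1 knockdown line; potency means the concentration at half of the fitted maximal effect; 0% = DMSO-treated cells and -100% = media-only wells without cells; nearly all actives have a fitted effect of over 55% in size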
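750 cells/well, RPMI + 5% FBS; 2 h settle, compound pin-transfer, 48 h at 37 degrees C. CellTiter-Glo 10 min RT, luminescence. Normalized to DMSO and media-only wells.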
HT1080 IDH1KD tx: qHTS for induction of synthetic lethality in tumor cells producing 2HG: qHTS for the HT-1080-IDH1KD cell line. HT-1080 IDH1 knockdown viability, ATP luminescence, 48 h. Potency, µM (doses to about 46.1 µM), inactives show at the top dose activity, negative = toxicity, usual class: cytotoxic. 360,000 tested, 2% active;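 further: potency means the concentration at half of the fitted maximal effect; 0% = DMSO wells and -100% = cell-free medium wells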
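% activity derives from luminescence (CellTiter-Glo), normalised to DMSO and no-cell wells. HT-1080-IDH1KD cells, 750/well, had 48 h compound exposure at 37 °C.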
TDP1 cell noCPT: qHTS for Inhibitors of human tyrosyl-DNA phosphodiesterase 1 (TDP1): qHTS in cells in absence of CPT. DT40 Tdp1-/- hTDP1 cells, no CPT, ATP luminescence, 48 h. AID 686978, 2013. Potency, µM (doses to about 46.2 µM), for inactives: top-dose activity change, negative = growth inhibition, most hits filed as inhibitors. 420,000 tested, 15% active; further: potency means the concentration at half of the fitted maximal effect; nearly all actives have a fitted effect of over 55% in size
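Readout: luminescence from CellTiter-Glo after 30 min in the dark at RT. Cells: DT40 Tdp1-/- with stable hTDP1, 400/well. Exposure: compounds alone, ≥48 hr, 37 °C.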
TDP1 cell CPT: qHTS for Inhibitors of human tyrosyl-DNA phosphodiesterase 1 (TDP1): qHTS in cells in presence of CPT. chicken DT40 Tdp1-/-;hTDP1 cells + 20 nM CPT, ATP luminescence, 48 h. Potency, µM (highest dose often 46.2 µM), inactives show at the highest dose activity change, negative = growth inhibition, usual class: inhibitors. 420,000 tested, 12% active; further: potency means the concentration at half of the fitted maximal effect; nearly all actives have a fitted effect of over 55% in size
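Chicken DT40 Tdp1-/- cells stably complemented with human TDP1 were seeded at 400 cells/well in medium containing 20 nM camptothecin, exposed to pin-transferred compounds, and grown at 37 °C for at least 48 hr. Viability was read as ATP luminescence.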
The depositor's hits bear a star; ? = inconclusive; . = no result given. Unless noted, the call rests on the fitted dose curve; in most records, active means well fitted curve in the direction sought with a large enough effect; inconclusive means small, poorly fitted or top-dose-only effect, or another doubt; inactive means no such curve, though single readings can be large; an effect the other way counts as inactive or inconclusive. Unless noted, on the % scale 0 is the no-effect control and ±100 the full control effect.

SMILES | IL-1B inflam inh | HT1080-NT tox | HT1080 IDH1KD tx | TDP1 cell noCPT | TDP1 cell CPT
COc1cc(-c2nnc(SCc3ccccc3Cl)o2)cc(OC)c1OC | -58.8* | 3.6% | 10.4% | ? | ?
Cc1ccccc1NC(=O)c1ccc(Cl)c(NC(=O)c2ccncc2)c1 | 21.5 | 5.3% | 13.1% | -15.9% | -4.9%
Cc1ccc2c(c1)C(=O)C(=O)N2CCOc1ccccc1 | -2.4 | 7.31µM* | 20.6µM* | 0.731µM* | 0.581µM*
C=CCN(c1ccccc1)S(=O)(=O)c1cccc(C(=O)NCC2CCCO2)c1 (stereo not given) | 4.7 | 0.1% | 3.6% | -12.3% | -28.9%
CC(=O)N1CCc2c(sc3c2c(=O)n(CCc2ccccc2)c(=O)n3Cc2ccc(F)cc2)C1 | . | . | . | 8.2µM* | 18.4µM*
CC(C)C1C(=O)N(Cc2cn(Cc3ccco3)nn2)CCS(=O)(=O)N1Cc1ccc(-c2ccncc2)cc1 (stereo not given) | -10.4 | 9.1% | 12.9% | -14.9% | -12.5%
Nc1c(-c2cccc([N+](=O)[O-])c2)nc2ccccn12 | 2.1 | 1.1% | 4.0% | ? | 3.7%
CCCCc1ccc(CC(=O)NO)cc1 | . | . | . | ? | -18.8%
CCc1nnc(NC(=O)CSc2nc3c(c(=O)n2CC)SC(C)C3)s1 (stereo not given) | 38.3 | 14.4% | 7.7% | 11.6µM* | 18.4µM*
CCc1ccc(C(=O)c2cnc3ccc(F)cc3c2S(=O)(=O)c2ccccc2)cc1 | . | . | . | 5.8µM* | 5.17µM*
Cc1nc(SCC(=O)NC(C)c2ccccc2)c2oc3ccccc3c2n1 (stereo not given) | 0.0 | 10.7% | 10.9% | 20.6µM* | 16.4µM*
O=C(OCC(=O)N1CCc2ccccc2C1)c1c(F)cccc1Cl | -17.4 | 10.6% | -1.0% | ? | -23.9%
Cc1cc(C)c(C(=O)Nc2ccc(Br)c(C(F)(F)F)c2)c(C)c1 | 0.0 | -3.7% | -27.5% | 11.6µM* | 16.4µM*
CCCCCN(C(=O)NC(=O)Nc1ccc(C)cc1)S(=O)(=O)c1ccccc1 | -5.0 | 8.8% | 5.6% | ? | ?
CN(Cc1ccccc1)CC(O)COc1ccc(CNCCc2ccncc2)cc1 (stereo not given) | -58.5* | ? | ? | ? | ?
Brc1ccc2nc(C3CCCCC3)c(CC3CCCCC3)n2c1 | 54.7 | 24.6% | 24.1% | ? | ?
CCc1cccc(C)c1NC(=S)N(CCCN1CCOCC1)Cc1cccnc1 | -4.1 | 11.6% | 9.3% | 0.5% | 8.0%
CCOc1ccccc1NC(=O)c1c(NCc2ccc(OC)c(OC)c2OC)sc2c1CCC(C)C2 (stereo not given) | . | . | . | 18.4µM* | ?
Cc1nc2ccc(NS(=O)(=O)c3ccccc3F)cc2s1 | 23.2 | -19.5% | 0.4% | ? | ?
O=C(Oc1cccccc1=O)c1ccccc1 | -2.5 | -13.4% | -7.3% | 20.6µM* | 18.4µM*
CNc1nc(Nc2ccc(C(=O)OC)cc2)c2sccc2n1 | 27.1 | -10.7% | ? | 14.6µM* | 13µM*
CC1(C)C(=O)N(c2ccccc2Cl)C(=O)c2ccccc21 | -5.8 | 15.2% | 8.8% | ? | -6.8%
CCOc1ccccc1C=NNC(=O)C1CC1 | -4.4 | 0.3% | 7.1% | -19.7% | -9.7%
O=C(c1cccc(S(=O)(=O)N2CCc3ccccc3C2)c1)N1CCN(c2ccccc2)CC1 | -9.2 | -0.2% | -22.3% | ? | ?
CCCc1nc2cc(C)c(Br)c(C)n2c1Cc1ccc(OC)cc1C | 47.1 | ? | ? | ? | ?
SMILES | IL-1B inflam inh | HT1080-NT tox | HT1080 IDH1KD tx | TDP1 cell noCPT | TDP1 cell CPT
CCN(CC)S(=O)(=O)c1cc(C(=O)Nc2cc(C)[nH]n2)ccc1Cl | 14.1 | -2.4% | -0.7% | 4.4% | -5.2%
CC(=O)N1CCN(c2cc(-c3ccccc3)nc3cc(-c4cccc(Cl)c4)nn23)CC1 | 3.2 | 4.0% | 1.4% | 10.3µM* | 20.6µM*
COc1ccccc1/C=C/C(=O)Nc1ccc2c(c1)CCC2 | ? | -2.8% | -2.3% | 11.6µM* | -27.4%
COc1cc(CCC(=O)Nc2cc(C)cc(C)c2)cc(OC)c1OC | 24.3 | 8.6% | ? | 16.4µM* | -24.8%
Cc1ccc(S(=O)(=O)c2nc(S(C)(=O)=O)sc2N2CCN(C)CC2)cc1 | ? | -1.3% | -0.3% | -4.4% | -11.7%
COC(=O)CCc1c(C)[nH]c(C(=O)OCc2ccccc2)c1C | -14.6 | 1.8% | -11.8% | -6.3% | -23.0%
Cn1ncc2c(N3CCN(c4ccc(Cl)c(Cl)c4)CC3)ncnc21 | -60.1* | ? | ? | 7.31µM* | 10.3µM*
COc1ccccc1Nc1cc(C(=O)NC2CCCC2)c2ccccc2n1 | 0.0 | -0.9% | -26.4% | ? | ?
CCn1c(SCc2ccccc2C)nc(=O)c2c(C(=O)OC)cc(C3CC3)nc21 | . | . | . | 14.6µM* | 11.6µM*
COc1ccccc1NC(=O)CN1CCN(c2ccc(Cl)cc2)CC1 | 22.4 | -3.5% | -0.5% | 16.4µM* | 20.6µM*
O=C(c1ccc(F)cc1)N1CCN(c2ccccn2)CC1 | 21.2 | -0.8% | 0.0% | -4.1% | 0.1%
COc1ccc(C(=O)Nc2ccc(C(=O)c3ccccc3)cc2)cc1 | 31.6 | ? | ? | -22.3% | -3.0%
O=S(=O)(c1ccccc1)N1CCN(c2nnc(-c3ccccc3)c3ccccc23)CC1 | 2.6 | 3.4% | 16.0% | 14.6µM* | 18.4µM*
O=C(Cn1nnc(-c2ccccc2NC(=O)c2ccccc2F)n1)NC1CCCC1 | -7.2 | ? | 9.2% | -14.1% | -0.3%
Cc1noc(C)c1C(=O)OCC(=O)c1cc(C)n(Cc2ccccc2Cl)c1C | 23.9 | 0.8% | -24.2% | 14.6µM* | 20.6µM*
CC(=O)c1ccc(Nc2nc(CN)cs2)cc1 | 8.1 | 7.1% | 4.6% | ? | ?
Cc1ccc(Cn2c(CCNc3nc(-c4ccc(Cl)c([N+](=O)[O-])c4)cs3)nc3cc(C(=O)NCCCO)ccc32)cc1 | 9.6 | ? | ? | 13µM* | 10.3µM*

From PubChem BioAssay
